In one experiment the target is Albumin (Bos taurus) (UniProt P02769). The experiment is described as follows: bovine serum albumin binders on microarray, profiling panel, artefact control for SMM control protein annotation, biochemical, small-molecule microarray, Alexa647 label, 635/667 nm fluorescence (AID 1118).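 Also: score merges 667 nm emission intensity and signal-to-noise per printed compound spot.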 As to conditions: BSA-A647 binding, fluorescence 635 nm, higher = more signal.
A short description of experiment [1]: small-molecule microarray binders of probe aXIP, primary screen, biochemical, NeuroSMM set, 635/667 nm fluorescence (AID 1119).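 Also: probe is the protein aXip251-270 applied at 1 µg/mL to compound-printed slides; binding of probe to printed compounds measured as 667 nm fluorescence plus signal to noise.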 As to conditions: higher = more signal, called active from +8 up or from −8 down.
Experiment [2] in a line: small-molecule binders of probe aNOTCH3, primary screen, biochemical, small-molecule microarray, 635/667 nm fluorescence (AID 1120).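 Also: probe is a biotin-tagged antibody raised against NOTCH3 rather than NOTCH3 protein; score merges spot fluorescence near 667 nm with spot signal to noise.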 As to conditions: higher = more signal.
A short description of experiment [3]: small-molecule binders of probe aNOTCH2, primary screen, biochemical, small-molecule microarray, 635/667 nm fluorescence (AID 1121).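 Also: score merges feature fluorescence read at 667 nm with its signal to noise.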 As to conditions: higher = more signal.
Experiment [4] has as its target Carbonic anhydrase 2 (Homo sapiens) (UniProt P00918). The experiment can be described thus: CAII small-molecule binders, profiling panel, biochemical, small-molecule microarray, Alexa647-labelled CAII (AID 1122). As to conditions: CAII-A647 binding fluorescence, higher = more signal.
A short description of experiment [5]: COS7 lysate on small-molecule microarray, probe aHis, 635 nm (AID 1123).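 Also: z-score combines 667nm fluorescence intensity with signal-to-noise per printed compound spot.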 As to conditions: COS7 cell lysate, fluorescence, higher = more signal.
Experiment [6] is described as follows: compound binding in COS7 lysate, probe aLAP1, primary screen, cell lysate, small-molecule microarray (AID 1124).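 Also: lysate comes from COS7 cells expressing LAP1 and is applied at 0.3 µg/mL; score merges spot fluorescence near 667 nm with signal-to-noise over triplicate slides.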 As to conditions: probe aLAP1, fluorescence, higher = more signal.
The next experiment has as its system Sam68 (KHDRBS1). The experiment is described as follows: Sam68 small-molecule binders, primary screen, biochemical, small-molecule microarray, 635 nm fluorescence (AID 1125).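 Also: score merges 667 nm channel intensity with signal to noise over triplicate slides.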 As to conditions: small-molecule microarray binding, higher = more signal.
Experiment [7] has as its system Chordin-like protein 2 (CHRDL2). The experiment is described as follows: CHRDL2 small-molecule binders, primary screen, biochemical, small-molecule microarray, 635 nm fluorescence (AID 1126).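 Also: printed compound slides probed with Chrdl2 protein at 4 µg/mL for 1 h at 4 C; score merges 667 nm emission intensity with signal to noise over three replicate slides.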 As to conditions: small-molecule microarray binding, fluorescence 635 nm; higher = more signal.
Experiment [8] has as its target Concanavalin-A (Canavalia ensiformis) (UniProt P02866). The experiment can be described thus: ConA small-molecule binders, primary screen, artefact control for SMM control protein annotation, biochemical, small-molecule microarray, Alexa647 label, 635 nm (AID 1127).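 Also: z combines 667 nm emission intensity with signal-to-noise across three replicate slides.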 As to conditions: ConA-A647 binding fluorescence, higher = more signal.
Experiment [9] can be described thus: anti-His antibody binders, primary screen, artefact control for SMM control protein annotation, biochemical, small-molecule microarray, 635 nm fluorescence (AID 1128).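 Also: score merges feature fluorescence with signal-to-noise for each printed compound spot.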 As to conditions: anti-His Alexa647 antibody binding, higher = more signal.
Experiment [10] deals with Human papillomavirus type 1a E7 protein (residues 1-88). The experiment is described as follows: HPV1a E7 small-molecule binders, primary screen, biochemical, small-molecule microarray, residues 1-88, 635 nm (AID 1129). As to conditions: small-molecule microarray binding, fluorescence 635 nm; higher = more signal.
In experiment [11] the target is Focal adhesion kinase 1 (Homo sapiens) (UniProt Q05397). The experiment is described as follows: small-molecule microarray binders of FAK, primary screen, biochemical, 635/667 nm fluorescence, BSA, DTT (AID 1130).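 Also: composite of spot emission at 667 nm and signal to noise over triplicate slides.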 As to conditions: PTK2 binding, 635 nm fluorescence, higher = more signal.
Focal adhesion kinase 1 (Homo sapiens), sequence (Q05397 whole entry, looked up): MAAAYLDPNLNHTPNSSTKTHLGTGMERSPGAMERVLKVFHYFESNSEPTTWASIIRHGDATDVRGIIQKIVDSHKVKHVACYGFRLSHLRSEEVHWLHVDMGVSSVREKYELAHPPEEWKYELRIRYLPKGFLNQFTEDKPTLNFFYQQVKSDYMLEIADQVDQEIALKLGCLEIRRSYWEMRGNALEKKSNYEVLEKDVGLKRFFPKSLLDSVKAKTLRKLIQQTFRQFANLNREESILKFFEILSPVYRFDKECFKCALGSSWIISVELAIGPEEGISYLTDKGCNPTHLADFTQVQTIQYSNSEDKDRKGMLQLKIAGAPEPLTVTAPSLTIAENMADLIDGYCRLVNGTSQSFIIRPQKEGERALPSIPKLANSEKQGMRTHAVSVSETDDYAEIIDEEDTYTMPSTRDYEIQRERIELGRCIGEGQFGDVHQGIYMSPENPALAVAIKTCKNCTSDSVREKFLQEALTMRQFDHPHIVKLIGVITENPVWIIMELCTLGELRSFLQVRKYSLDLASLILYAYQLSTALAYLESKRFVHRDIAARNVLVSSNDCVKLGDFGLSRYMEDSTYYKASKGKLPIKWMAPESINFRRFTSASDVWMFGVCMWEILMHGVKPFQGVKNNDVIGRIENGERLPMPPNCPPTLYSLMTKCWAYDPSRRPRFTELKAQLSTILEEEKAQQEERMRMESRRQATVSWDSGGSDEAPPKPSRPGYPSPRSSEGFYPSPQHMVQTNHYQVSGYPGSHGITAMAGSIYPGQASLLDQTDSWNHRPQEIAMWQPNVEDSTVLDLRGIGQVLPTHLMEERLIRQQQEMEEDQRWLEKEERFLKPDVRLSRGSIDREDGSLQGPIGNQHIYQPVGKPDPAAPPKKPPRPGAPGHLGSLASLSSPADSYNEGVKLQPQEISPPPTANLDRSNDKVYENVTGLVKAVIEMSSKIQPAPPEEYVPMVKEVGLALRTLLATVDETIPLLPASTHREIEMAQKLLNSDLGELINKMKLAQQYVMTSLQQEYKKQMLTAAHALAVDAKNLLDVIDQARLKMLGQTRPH
Experiment [12] deals with Fibrinogen (Alexa647-labelled). The experiment is described as follows: fibrinogen binders on compound microarrays, profiling panel, artefact control for SMM control-protein annotation, biochemical, small-molecule microarray, 635/667 nm fluorescence (AID 1131).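 Also: z-score merges 667 nm fluorescence with per-spot signal-to-noise over triplicate slides.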 As to conditions: fibrinogen-A647 binding fluorescence, higher = more signal.
In experiment [13] the target is Follistatin (Homo sapiens) (UniProt P19883). The experiment is described as follows: follistatin binders on small-molecule microarrays, primary screen, biochemical, small-molecule microarray, 635/667 nm fluorescence (AID 1132). As to conditions: FST binding, 635 nm fluorescence, higher = more signal.
Follistatin (Homo sapiens), sequence (P19883 whole entry, looked up): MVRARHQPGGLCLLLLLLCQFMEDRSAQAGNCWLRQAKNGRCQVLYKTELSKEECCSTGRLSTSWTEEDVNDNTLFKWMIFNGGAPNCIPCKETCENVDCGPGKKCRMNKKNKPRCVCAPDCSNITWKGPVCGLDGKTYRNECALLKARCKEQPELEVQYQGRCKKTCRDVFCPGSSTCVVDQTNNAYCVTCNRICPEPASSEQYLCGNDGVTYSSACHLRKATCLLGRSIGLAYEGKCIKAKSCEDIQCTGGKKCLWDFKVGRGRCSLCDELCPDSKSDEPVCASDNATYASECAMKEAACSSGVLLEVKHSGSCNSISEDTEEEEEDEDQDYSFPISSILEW
Experiment [14] addresses Fibroblast growth factor 2 (Homo sapiens) (UniProt P09038). The experiment is described as follows: FGF2 binders on small-molecule microarrays, primary screen, biochemical, small-molecule microarray, 635/667 nm fluorescence (AID 1133). As to conditions: small-molecule microarray binding, FGF2, fluorescence 635/667; higher = more signal.
A short description of experiment [15]: mitochondrial membrane potential change in A549 cells, profiling panel, cell-based, JC-1 fluorescence, basal, 24 h, 100 nL (AID 1138).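 Also: A549 lung adenocarcinoma cells under basal conditions with no added stimulus; test concentration not given here.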 As to conditions: higher = more signal.
A further experiment deals with Lefty1. The experiment is described as follows: Lefty1 binders on small-molecule microarrays, primary screen, biochemical, small-molecule microarray, 635/667 nm fluorescence (AID 1139). As to conditions: small-molecule microarray binding, fluorescence 635/667; higher = more signal.
The test system of experiment [16] is wheat germ agglutinin (Triticum aestivum), Alexa647-labelled. The experiment can be described thus: wheat germ agglutinin binders on compound microarrays, profiling panel, artefact control for SMM control-protein annotation, biochemical, small-molecule microarray, 635/667 nm fluorescence (AID 1140).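 Also: score merges 667 nm feature emission with signal to noise over triplicate slides.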 As to conditions: WGA-A647 binding, 635 nm fluorescence, higher = more signal.

Experiment [17] concerns the target Luciferin 4-monooxygenase (Photinus pyralis) (UniProt P08659). The experiment can be described thus: firefly luciferase enzyme inhibitors, primary screen, biochemical, luminescence, purified enzyme, 2006 set (AID 1141).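 Also: cell-free assay with purified firefly luciferase at 100 ng per well in PBS; test concentration not given here.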 As to conditions: SteadyGlo luminescence, 30 min, higher = more signal, called active from +8 up or from −8 down.

Each structure is given as a SMILES string. Active and inactive are the calls of the source.

Luciferin 4-monooxygenase (Photinus pyralis), sequence (P08659 whole entry, looked up): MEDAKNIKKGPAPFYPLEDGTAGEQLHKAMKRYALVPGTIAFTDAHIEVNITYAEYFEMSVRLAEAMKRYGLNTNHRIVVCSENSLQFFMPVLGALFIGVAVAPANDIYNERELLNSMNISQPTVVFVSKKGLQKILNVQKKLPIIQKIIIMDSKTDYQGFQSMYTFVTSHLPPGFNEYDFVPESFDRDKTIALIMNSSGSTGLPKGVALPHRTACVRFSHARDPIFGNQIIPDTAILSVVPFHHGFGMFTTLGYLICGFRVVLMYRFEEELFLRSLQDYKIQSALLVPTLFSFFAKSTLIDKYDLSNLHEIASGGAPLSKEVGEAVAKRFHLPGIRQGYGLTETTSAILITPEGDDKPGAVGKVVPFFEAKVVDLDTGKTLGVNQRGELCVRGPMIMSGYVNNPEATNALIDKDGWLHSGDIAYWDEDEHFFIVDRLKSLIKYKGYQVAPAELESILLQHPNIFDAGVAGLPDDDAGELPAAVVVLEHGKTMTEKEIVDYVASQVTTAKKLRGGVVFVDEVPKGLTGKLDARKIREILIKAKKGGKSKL
Concanavalin-A (Canavalia ensiformis), sequence (P02866 whole entry, looked up): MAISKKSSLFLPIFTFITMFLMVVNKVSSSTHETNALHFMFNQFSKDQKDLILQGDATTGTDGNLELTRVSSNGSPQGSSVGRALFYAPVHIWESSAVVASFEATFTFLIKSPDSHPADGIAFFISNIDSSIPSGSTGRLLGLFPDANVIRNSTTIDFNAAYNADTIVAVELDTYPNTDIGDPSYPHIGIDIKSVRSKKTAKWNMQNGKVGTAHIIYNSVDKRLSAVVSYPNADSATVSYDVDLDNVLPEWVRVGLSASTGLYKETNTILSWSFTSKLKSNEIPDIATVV
Albumin (Bos taurus), sequence (P02769 whole entry, looked up): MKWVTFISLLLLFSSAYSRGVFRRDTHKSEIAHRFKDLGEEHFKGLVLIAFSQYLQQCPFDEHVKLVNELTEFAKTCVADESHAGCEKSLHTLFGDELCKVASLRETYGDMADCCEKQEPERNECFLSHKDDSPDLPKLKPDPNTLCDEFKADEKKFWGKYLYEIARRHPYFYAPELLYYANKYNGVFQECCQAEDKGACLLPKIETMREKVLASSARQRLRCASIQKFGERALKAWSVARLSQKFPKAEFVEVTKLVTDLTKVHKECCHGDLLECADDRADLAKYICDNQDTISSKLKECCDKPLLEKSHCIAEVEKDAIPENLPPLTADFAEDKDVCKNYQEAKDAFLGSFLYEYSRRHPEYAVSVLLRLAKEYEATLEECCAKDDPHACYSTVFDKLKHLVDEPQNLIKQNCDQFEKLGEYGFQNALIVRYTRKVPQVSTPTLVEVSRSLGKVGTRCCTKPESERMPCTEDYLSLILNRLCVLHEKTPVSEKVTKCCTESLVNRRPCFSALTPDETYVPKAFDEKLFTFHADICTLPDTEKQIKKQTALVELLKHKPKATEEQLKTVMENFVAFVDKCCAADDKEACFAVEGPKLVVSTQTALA
Fibroblast growth factor 2 (Homo sapiens), sequence (P09038 whole entry, looked up): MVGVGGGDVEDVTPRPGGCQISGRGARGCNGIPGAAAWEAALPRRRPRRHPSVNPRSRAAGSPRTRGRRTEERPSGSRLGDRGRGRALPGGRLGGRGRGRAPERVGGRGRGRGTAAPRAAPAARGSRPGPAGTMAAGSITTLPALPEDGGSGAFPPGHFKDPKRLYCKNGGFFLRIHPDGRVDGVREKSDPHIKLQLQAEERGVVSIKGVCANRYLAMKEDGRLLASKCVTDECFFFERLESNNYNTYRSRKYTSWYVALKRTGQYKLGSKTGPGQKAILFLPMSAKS

In the case of `COC(=O)[C@@]1(Cc2ccc(F)cc2)[C@H]2c3cc(C(=O)N(C)C)n(Cc4ccccc4)c3C[C@H]2CN1C(=O)c1ccccc1`, the composite z-score with Albumin (Bos taurus) was found to be 0.816; in [2] it was 0.215; in experiment [3], 0.0431; in [4], 0.183; in experiment [5], 2.05; in [6], 0.495. Moreover, the composite z-score in the experiment with Sam68 (KHDRBS1) was 0.78; in experiment [7], -0.643; in [8] it was 1.04; in experiment [9], 1.38; in experiment [10], 0.789; in experiment [11], -0.109. For the same compound, the composite z-score was 0.91 in experiment [12]; 0.787 in [13]; -0.525 in experiment [14]; 0.0954 with Lefty1; 1.16 in experiment [16]. In experiment [1], the composite Z-score is 0.0843 (inactive). Moreover, the z-score was 0.906 in experiment [15] and 2.14 (inactive) in [17].
For `O=C1C2C=CC(C(O)CCc3ccccc3)N(Nc3ccccc3F)C2C(=O)N1c1ccccc1` (stereo not given), the composite z-score in the experiment with Albumin (Bos taurus) is 0.955; in experiment [2] it was 0.331; in [3], -0.0677; in experiment [4], 0.755; in [5] it was 2.69; in experiment [6], 0.185. Further, the composite z-score in the experiment with Sam68 (KHDRBS1) was 1.22; in experiment [7], -0.47; in [8], 0.893; in experiment [9] it was 1.49; in [10], 1.14; in experiment [11], 1.01. The composite z-score is 0.434 in [12]; 1.25 in experiment [13]; -0.449 in experiment [14]; 0.0364 with Lefty1; 0.548 in [16]. Also, in [1], the composite Z-score was -0.585 (inactive). Moreover, the z-score is 0.00533 in [15] and 1.48 (inactive) in experiment [17].
With `CN(C)CCCC[C@@H]1NC(=O)[C@@H]2C[C@H](C(=O)NCCCCCCN)[C@H](c3cccc(OCCO)c3)N2C1=O`, the composite z-score in the experiment with Albumin (Bos taurus) is 0.839; in experiment [2] it was 1.07; in [3], 0.308; in [4] it was 0.632; in experiment [5] it was 3.25; in experiment [6] it was 0.495. The composite z-score with Sam68 (KHDRBS1) stood at 1.3; in experiment [7], 0.299; in [8], 1.13; in [9], 3.34; in experiment [10], 1.2; in experiment [11] it was 1.48. Moreover, the composite z-score in experiment [12] was found to be 0.936; in experiment [13], 0.861; in experiment [14], 0.357; with Lefty1, 0.409; in experiment [16], 1.49. Also, the composite Z-score in experiment [1] was 0.938 (inactive). In addition, the z-score in experiment [15] was -0.9; in [17], 0.132 (inactive).
`C=CCOC(=O)[C@@H]1[C@H]2C(=O)O[C@H](c3ccccc3)[C@H](c3ccccc3)N2[C@H](c2ccc(OCCOC(=O)[C@@H]3C[C@@H]4C(=O)NCC(=O)N4[C@@H]3c3ccc(O)cc3)cc2)[C@@]12C(=O)Nc1ccc(I)cc12`: the composite z-score in the experiment with Albumin (Bos taurus) was 0.471; in experiment [2], -0.0879; in experiment [3], -0.108; in [4], 0.617; in [5], 1.04; in experiment [6], -0.143. The composite z-score came to 1.31 in the experiment with Sam68 (KHDRBS1); 1.03 in [7]; 1.19 in [8]; 1.88 in experiment [9]; 1.21 in experiment [10]; 0.823 in experiment [11]. Besides, the composite z-score in [12] was found to be 0.342; in experiment [13] it was 1.36; in [14], 1.27; in the experiment with Lefty1, 0.734; in experiment [16] it was 0.86. In [1], the composite Z-score is -0.666 (inactive). In addition, the z-score in experiment [15] was -1.73; in experiment [17], 0.401 (inactive).

The values are drawn from PubChem BioAssay.
